GRP78 ERSR act: induces the endoplasmic reticulum stress response in human glioma cells | AID 602332 | Potency, µM, for the others: at the top dose activation, most hits filed as activators | 0.02% of 420,000 active | U87-MG GRP78 promoter luciferase reporter, 16 h; note: potency is the fitted concentration of half-maximal effect; series mostly up to about 76 µM; % of control where 0% means no effect; nearly all actives have a fitted effect of over 35% in size
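ERSR induction read as luciferase luminescence (Bright-Glo, 10 min at room temperature) in stably transfected human U87-MG glioma cells exposed to compounds for 16 h, using GRP78 as sensor.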
TRPML1 ag: human mucolipin-1 channel agonism. Q9GZU1. activation, % (no concentration beside the values). TRPML1-expressing cells, Ca2+ dye fluorescence, FDSS. 0.12% of 410,000 active; in the data active = activation above about 50%; inconclusive = mostly about 30% to 49%; note: 0% is about no effect
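In this qHTS format, compounds were pin-transferred onto Ca8-dye-loaded TRPML1-DL cells induced with Tet overnight, and intracellular Ca2+ fluorescence was recorded kinetically for 110 s after a 10 s baseline. A subsequent 4uM final 54-4 (EC80) addition followed by a second 110 s read served as the antagonist phase.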
Vif-APOBEC3G blk: inhibitors of Vif-APOBEC3G interaction; Q9HC16; HeLa A3G-eYFP + Vif (tagged APOBEC3G with the HIV-1 protein that degrades it), YFP fluorescence, overnight; Potency, µM (doses to about 46.1 µM), without a hit: top-dose activity, negative = active, usual class: inhibitors; 0.076% of 410,000 active; AID 602310; note: potency is the fitted concentration of half-maximal effect; % is set by controls: 0 for no effect and ±100 for the full control effect; nearly all actives have a fitted effect of over 60% in size
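HeLa cells stably expressing Vif and C-terminally eYFP-tagged A3G, seeded overnight at 37 deg C, then exposed to compound by pintool overnight at 37 deg C. Rise in yellow fluorescence (Ex 488/Em 500-530, Acumen) marks blocked Vif-driven A3G degradation.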
TRPML1 blocker: human mucolipin-1 channel inhibition. Q9GZU1. TRPML1-inducible cells, Ca2+ dye fluorescence, FDSS; hits give low values; inhibition of EC80 agonist-evoked calcium signal. activity change, negative = inhibition, % (concentration not given with the values). 0.02% of 390,000 active. AID 624415; in the data active = activity change below about -50%; inconclusive = between about -30% and that limit;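 note: stimulus is agonist 54-4 at its EC80 concentration; % is set by controls: 0 for no effect and ±100 for the full control effect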
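Calcium fluorescence in TRPML1-DL cells induced overnight with Tet: a 110 s read after compound pin addition, then a 110 s antagonist read after challenge with 54-4 at 4 uM final (EC80).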
Vif-A3F inh: Vif-A3F binding inhibition | 0.2% of 390,000 active | Potency, µM (highest dose often 46.1 µM), for the others: top-dose activity, negative = active | AID 602313 | HeLa A3F-eYFP + Vif (tagged APOBEC3F with the HIV-1 protein that degrades it), YFP fluorescence increase; note: potency is the fitted concentration of half-maximal effect; % of control where 0% means no effect; nearly all actives have a fitted effect of over 65% in size
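HeLa cells stably expressing A3F-eYFP plus Vif, plated and incubated overnight at 37 deg C, then exposed to compounds overnight at 37 deg C. Blocked degradation read as raised yellow fluorescence (Ex 488/Em 500-530).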
ALOX12 inh: ALOX12 (human) lipoxygenase inhibition; P18054; 1.1% of 580,000 active; purified 12hLO, xylenol orange hydroperoxide absorbance; AID 1671190; Potency, µM (series often up to 108 µM), without a hit: top-dose activity change, negative = inhibition, usual class: inhibitors; note: potency is the fitted concentration of half-maximal effect; % is set by controls: 0 for no effect and ±100 for the full control effect
Target sequence (P18054 whole entry, looked up): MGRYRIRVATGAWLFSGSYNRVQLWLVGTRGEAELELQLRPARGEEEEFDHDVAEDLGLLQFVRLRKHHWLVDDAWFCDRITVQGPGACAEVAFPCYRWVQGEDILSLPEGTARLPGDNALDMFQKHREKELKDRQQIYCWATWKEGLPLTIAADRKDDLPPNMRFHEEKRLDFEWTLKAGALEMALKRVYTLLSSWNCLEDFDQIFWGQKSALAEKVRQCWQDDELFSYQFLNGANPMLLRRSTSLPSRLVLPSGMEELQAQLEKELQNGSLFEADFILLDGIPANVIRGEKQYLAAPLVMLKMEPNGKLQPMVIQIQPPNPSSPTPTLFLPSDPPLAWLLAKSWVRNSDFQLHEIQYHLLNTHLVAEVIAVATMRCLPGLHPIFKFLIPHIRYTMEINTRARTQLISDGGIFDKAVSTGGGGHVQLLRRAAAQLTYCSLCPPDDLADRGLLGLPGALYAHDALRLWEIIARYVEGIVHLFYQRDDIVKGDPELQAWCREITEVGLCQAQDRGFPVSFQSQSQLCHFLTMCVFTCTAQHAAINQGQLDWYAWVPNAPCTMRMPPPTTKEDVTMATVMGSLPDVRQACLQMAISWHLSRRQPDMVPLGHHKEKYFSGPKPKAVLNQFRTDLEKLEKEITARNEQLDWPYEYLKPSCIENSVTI
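Purified human 12hLO (150 nM final) in 25 mM Hepes, 0.01% Triton X-100, pH 7.0 was preincubated 15 min at room temperature with compound. Then 40 uM arachidonic acid was added, 30 min. Hydroperoxide was read by Fe-XO absorbance ratio 573/405 nm.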
An asterisk follows results filed as active; ? = inconclusive; . = no result shown; [ ] = another dose, or the depositor's remark. An excerpt weighted towards active compounds, which were near 1.3% of everything screened. Unless noted, calls come from the whole dose curve; as a rule, active = well fitted curve in the direction sought with a large enough effect; inconclusive = small, poorly fitted or top-dose-only effect, or another doubt; inactive = no such curve, though single readings can be large; an effect the other way counts as inactive or inconclusive.

SMILES | GRP78 ERSR act | TRPML1 ag | Vif-APOBEC3G blk | TRPML1 blocker | Vif-A3F inh | ALOX12 inh
COCc1cc(C)nc(SCC(=O)Oc2ccccc2)c1C#N | -3% | -1 | 2% | -13 | 6% | 0%
COc1ccc(O)c(O)c1/C=C1\[C@@H](C)CCC2C(C)(C)CCC[C@]12C (stereo partly drawn) | . | . | . | . | . | 2.2µM*
O=C(Nc1cccc(F)c1)c1cc(-c2ccc[nH]2)n[nH]1 | . | . | . | . | . | 20µM*
COCCNc1nc(NCc2ccccc2OC)c2cnn(C)c2n1 | . | 1 | . | 3 | . | 13µM*
Cc1csc(CNC(=O)c2ccc3nc[nH]c3c2)n1 | . | . | . | . | . | 28%
COc1ccc(-n2nc(C3CCN(C(=O)c4ccccc4)CC3)[nH]c2=O)cc1 | . | . | . | . | . | 29%
Cc1ccccc1NC(=O)/C=C/c1cccs1 | 4% | 1 | -1% | -1 | 3% | -24%
FC(F)(F)c1ccccc1-c1cc(NCc2cccnc2)ncn1 | -5% | . | . | . | . | 45µM*
CCOc1[nH]c(/N=C/c2ccc(OC)cc2)c(C#N)c1C#N | -4% | 1 | -4% | . | . | .
O=C1CSC2(C(=O)Nc3ccccc32)N1c1ccc(F)cc1 (stereo not drawn) | . | . | . | . | . | 37%
O=c1oc2cc(O)ccc2cc1-c1nnc(Nc2ccc(Cl)cc2Cl)s1 | . | . | . | . | . | 8%
CC(C)CNC(=O)CCNC(=O)NCc1nc2c(cnn2-c2ccccc2)c(=O)[nH]1 | . | . | . | . | . | -3%
Cc1ccc(-c2cc(C(=O)N/N=C/c3ccc([N+](=O)[O-])o3)c3ccccc3n2)o1 | 5% | 1 | -19% | -25 | -8% | ?
Cc1ccc(-c2cc(C(=O)N3CCN(C(=O)C4CC4)CC3)c3ccccc3n2)o1 | . | . | . | . | . | 22µM*
COc1ccc(OC)c(-n2cnc3cc(C(=O)NC4CC4)ccc3c2=O)c1 | . | . | . | . | . | 4%
O=c1ccc2ccc(O)c(O)c2o1 | 41µM* | . | . | . | . | ?
Cc1noc(C)c1-c1nccc(NCCN2CCOCC2)n1 | 4% | . | . | . | . | 32µM*
CCCCn1nnnc1C(c1cc2ccccc2o1)N1CCN(c2c(C)cccc2C)CC1 (stereo not drawn) | . | 1 | . | . | . | 0%
O=C(NC(=S)NC12CC3CC(CC(C3)C1)C2)c1ccc(F)cc1 | -5% | 1 | 1% | 79 | ? | 22µM*
COc1ccc(C(=O)C(C)C(=O)c2ccc(OC)cc2)cc1 | . | . | . | . | . | -29%
CCOc1ccc(C(=O)N2CCC3(CC2)NC(=O)N(c2ccc(F)cc2)N3)cc1 | . | . | . | . | . | 2.2µM*
Cc1cccc(Nc2nc(-c3cc4ccccc4oc3=O)cs2)c1 | . | . | . | . | . | 40µM*
Cc1cc(NS(=O)(=O)c2ccc(NC(=S)NC(=O)c3cccc(S(=O)(=O)N(C)C)c3)cc2)no1 | -3% | 0 | 1% | -3 | 16% | ?
CCOC(=O)NC1(NC(C)C)Oc2ccccc2O1 | ? | -1 | 2% | 8 | -1% | 25µM*
CCCCCCCCCCCCCC | . | . | . | . | . | 3%[176 µM]
SMILES | GRP78 ERSR act | TRPML1 ag | Vif-APOBEC3G blk | TRPML1 blocker | Vif-A3F inh | ALOX12 inh
Cc1ccc2c(Cl)c(C)c(N3CCCC3)nc2n1 | -7% | 2 | 2% | 11 | 22µM* | -18%
CC1CCN(C(=O)CCC[C@H]2NC[C@@H]3C[C@H]2CN(Cc2ccccc2)C3)CC1 | . | . | . | . | . | 10µM*
Cc1ccc(S(=O)(=O)/C=C\C#N)cc1 | -10% | . | . | . | . | 64%
O=C(Cc1ccc(Cl)cc1)N1CCN(c2ccc(F)cc2)CC1 | 0% | 1 | -6% | 13 | -18% | 3%
CC(C)=CCCC(C)CC(=O)O (stereo not drawn) | . | . | . | . | . | 28%[176 µM]
CC(C)c1ccc(NC(=O)c2ccc(N(C)C)cc2)cc1 | . | . | . | . | . | 45µM*
CC(/C=C1\SC(=S)N(NS(=O)(=O)c2ccc(C)cc2)C1=O)=C\c1ccccc1 | -5% | 0 | 5% | 22 | -10% | 16µM*
